Laboratory results as given in ChEMBL document CHEMBL4513216, “Probing the Open Global Health Chemical Diversity Library for Multistage-Active Starting Points for Next-Generation Antimalarials” (ACS Infect Dis, 2020).
About 2,100 (3.2%) of roughly 65,000 compounds showed an effect of 50% or more. The median lay at about -52%. Only a selection was taken, and strong results are over-represented in it overall.

Test system: Plasmodium falciparum
Test: Screen against P. falciparum Asexual Blood Stage (ABS), at 5uM
Assay type: functional, Dd2
Settings: tested at 5 uM

SMILES	INHIBITION
Cc1cc(CN2CCCCC2Cn2cncn2)no1 (stereo not drawn)	57.3%
O=C(c1cccc2ncccc12)N1CCCC(n2ccnc2)C1 (stereo not drawn)	-2.7%
COCC(=O)N(C)Cc1nc(N2CCCC2)ncc1-c1ccncc1	-9.28%
NS(=O)(=O)c1ccc(NCc2ccccc2F)cc1C(F)(F)F	-6.73%
COc1ccc2c(c1)C(NCCc1c(C)noc1C)CCCO2 (stereo not drawn)	32.9%
CCNC(=O)NC(=O)C(C)N(C)CCOc1ccccc1C (stereo not drawn)	-80.5%
CN(C)[C@@H]1CCN(C(=O)c2cccn2C)[C@H]1Cc1cnn(C)c1	-109%
COc1ccc(C(=O)N2C[C@@H](c3ccccc3)[C@@H]3NCCCC[C@@H]32)cc1	-70.2%
Cc1ccc(-c2noc(CN3CCC(N4CCNC4=O)CC3)n2)cc1	-63.1%
COc1ccccc1CCN1CCCC(CN(C)Cc2c[nH]c(C)n2)C1 (stereo not drawn)	67.4%
CNc1cccc(C2CCCN(C(=O)Cc3ccccc3)C2)n1 (stereo not drawn)	-62.3%
C[C@@H]1CN(CCOCc2ccccc2)CC[C@@]1(O)C1CCC1	54.7%
CCc1noc(CN2CCN(CCO)CC2)n1	-176%
CCn1cc(CNCCNc2ncc(Cl)cc2Cl)cn1	66.6%
Cc1noc(C)c1CN1CCC2(CC1)NC(=O)CC2c1ccccc1 (stereo not drawn)	-39.2%
CN(C)S(=O)(=O)N1CCC(Oc2cccnn2)CC1	-57.2%
Cc1cc(NC(=O)NCC(O)c2ccc(F)cc2)n(C)n1 (stereo not drawn)	18.3%
CCc1nnc(Nc2cccc(C3CCN(c4cnccn4)CC3)n2)s1	55.5%
COc1ccc(C2Nc3ccccc3C3=NCCCN32)cc1OC (stereo not drawn)	-62.4%
Cc1cc(S(=O)(=O)N2CC[C@@H](O)C2)c(Cl)cc1F	-123%
c1ccc(Cc2nnc(CN3CCc4cncnc4C3)o2)cc1	63.6%
Cc1ccc(CN2CCC3(CC2)CN(c2ccccc2)C(=O)CO3)o1	-69%
CCC1c2ccsc2CCN1C(=O)NCc1cccnc1OC (stereo not drawn)	46.8%
CNC(=O)c1cccnc1N1CCC(Oc2ccc(F)cc2)CC1	-88.2%
CCn1c(C2CCNCC2)nn(Cc2ccc(C(=O)NC)o2)c1=O	-72.6%
CCN(CC)C(=O)C1CCN(c2ccc(Cl)cc2C#N)CC1	-147%

SMILES	INHIBITION
Cc1nc2c(c(NC3CC3)n1)CCN(C(=O)CCO)CC2	-79.7%
Cc1cccc(C(=O)NC(CN2CCCC2=O)c2ccccc2)n1 (stereo not drawn)	-161%
COc1cccnc1-c1ccc(F)c2c1OC(CN)C2 (stereo not drawn)	59.3%
O=C(C1CCC2(CCN(c3nncs3)CC2)CO1)N1CCCC1 (stereo not drawn)	13.3%
O=C(NCc1cc[nH]n1)NCC(c1ccc(F)cc1)N1CCOCC1 (stereo not drawn)	-39%
CN(CCn1cccn1)S(=O)(=O)c1ccc(C#N)cc1	-48.4%
O=C(O)C1(Cc2ccc(-c3cccs3)cc2)CCNC1 (stereo not drawn)	-44.3%
CC(=O)N[C@H]1CN(S(=O)(=O)N(C)Cc2ccccc2)C[C@@H]1C1CC1	-59.7%
Cc1ncc2c(n1)CN(Cc1nnc(Cc3ccccc3)o1)CC2	-25%
c1coc(-c2noc(CN3CCc4cncnc4C3)n2)c1	31%
Cc1cnn(C2CN(CCOc3cccc(C#N)c3)C2)c1	-128%
FC(F)(F)c1cccc(C2(CNCc3ccncc3)CCOCC2)c1	51%
CCc1nc(NCCCn2cccn2)c2c(n1)c(C)nn2CC	-75.8%
Cc1csc(CNCC(C)c2nc3ccccc3o2)n1 (stereo not drawn)	-27.8%
O[C@@H]1C[C@H]2CN(Cc3ccccc3)[C@H](Cc3ccccc3)CN2C1	69.1%
COc1ccc(CN(CCC#N)CCN2CCOCC2)cc1OC	-43.2%
CC(C)CC(=O)N1CCC2(CC1)COCCN2Cc1ccc(F)cc1	-3.2%
Cc1ccc2c(c1)C(NCc1ncnn1C)CC2 (stereo not drawn)	-64.9%
Cc1cc(=O)n2nc(Oc3cccc(I)c3)sc2n1	56.4%
Cn1cc(CN2CCCCC2c2ccc(-c3cccc(F)c3)nc2)cn1 (stereo not drawn)	2.27%
Cc1cccc(-c2noc(Cn3nc(C(N)=O)ccc3=O)n2)c1	-165%
Cc1noc(C)c1CN1CCC[C@]2(C[C@@H](Oc3ccccn3)CO2)C1	-61.7%
CN(Cc1ccccc1)S(=O)(=O)N1C[C@H](C2CC2)[C@@H](N)C1	58%
O=C(NCCn1ccnc1)N1CCCC1c1ccncc1 (stereo not drawn)	-10%
CCN(Cc1ccncc1)c1cc(C2CCCNC2)nc(C)n1 (stereo not drawn)	-121%
Nc1nccnc1CC1CCCN(Cc2cccc3[nH]ccc23)C1 (stereo not drawn)	19.4%

SMILES	INHIBITION
Cc1cnc(CCN(C)C(=O)c2cccc(C)c2O)s1	-152%
CCc1nc(C)cn1C(=O)Nc1ccc(F)cc1	-11.7%
CN(C)C(CNCc1nc(-c2ccsc2)no1)c1cccs1 (stereo not drawn)	12.3%
CC(C)Oc1ccccc1OCCN1C(=O)CCNC1=O	-16.4%
Cc1csc(CCCNC(C)CC(=O)Nc2ccc(F)cc2)n1 (stereo not drawn)	50.5%
CN1CC2(CNCCN(C(=O)Nc3ccccc3)C2)CC1=O (stereo not drawn)	33.2%
Clc1ccc(C2(NCc3noc(C4CC4)n3)CCOCC2)cc1	3.57%
Cc1cnn(CC(C)NCc2csc(-c3ccco3)n2)c1 (stereo not drawn)	-84%
COCC(=O)N1C[C@H]2CN(Cc3cccc(F)c3)C(=O)[C@H]2C1	-63.1%
c1cc(C2CC2)n2cnc(C3CN(Cc4ccncc4)CCO3)c2c1 (stereo not drawn)	-50%
O=C(NCCN1CCCC1)c1cc2c(s1)CCN2c1ncccn1	-36.4%
COc1cccc(Cn2cc(N3C(=O)CCC3=O)cn2)c1	-83.8%
O=C(NCC1CCOC1)Nc1ccc(Oc2ccc(F)cc2)nc1 (stereo not drawn)	29.4%
O=c1cc(C2CCNCC2)nc(Cc2cccc(Cl)c2)[nH]1	-25.9%
CCC[C@H]1CN(S(=O)(=O)c2cc(C)ccc2C)C[C@@H]1N	68.6%
Cc1nc(NCCCn2cccn2)c2c(n1)c(C)nn2C	-54.6%
CCN(Cc1ccccc1)C(=O)CCN1C[C@@H](C(=O)O)[C@H](C2CC2)C1	-49.1%
CN(C)c1nc(N)nc(CN2CCC(c3nc4ccccc4o3)CC2)n1	7.31%
CN(C)C(=O)CC1CC2(CCN(Cc3ccco3)CC2)c2ccccc21 (stereo not drawn)	24.7%
CN(C(=O)c1ccc(S(=O)(=O)NC(C)(C)C)cc1)C1(C#N)CCC1	5.67%
O=C(Nc1ccc2c(c1)C(=O)NC2=O)c1cccs1	-80.7%
Cc1cccc(CN(Cc2ccccn2)S(=O)(=O)N(C)C)c1	-25.3%
c1ccc(Oc2cc(CNCC3CNc4ccnn4C3)ccn2)cc1 (stereo not drawn)	53.3%
CC(=O)N1[C@H](CN(C)C)C[C@@H]2CN(C(=O)c3cnc(C)cn3)CC[C@@H]21	29%
N#CC1(C(=O)N2C[C@H](Nc3ncccn3)[C@@H](C3CC3)C2)CCOCC1	-92.4%
CN(C)CCN1CCCC12CCN(C(=O)c1ccco1)CC2	33.9%

SMILES	INHIBITION
NCC(c1ccc(Cl)cc1)N1CCc2sccc2C1 (stereo not drawn)	66.5%
CN1CCCC1CNC(=O)CCCOc1ccc(I)cc1 (stereo not drawn)	59.8%
Cc1nc(CN2CCCC(N(C)Cc3c(C)noc3C)C2)no1 (stereo not drawn)	58.6%
Cc1cccc(C2(CNC(=O)C(C)NC(N)=O)CCCC2)c1 (stereo not drawn)	69.9%
CN(C)Cc1noc2c1CN(Cc1ccc[nH]1)CC2	-77.5%
CN(Cc1cccnc1)[C@@H]1CN(Cc2cnn(C)c2)[C@@H]2CCCO[C@H]12	-11.9%
Cc1cnn(CCNCC(O)COc2cc(Cl)ccc2Cl)c1 (stereo not drawn)	58%
CN(c1ccc(Cl)c(C(=O)NCCCN2CCOCC2)c1)S(C)(=O)=O	-93.1%
CCn1c(CN(C)Cc2cnc(C)s2)nc2c(F)cccc21	-30.4%
CC(=O)N1[C@H](Cn2cncn2)C[C@@H]2CN(Cc3ccncc3)CC[C@@H]21	-149%
COc1cccc(CN2CCCCCC2c2sccc2C)c1O (stereo not drawn)	-7.83%
CSc1ccc(CNc2n[nH]c(C)n2)cc1	-43.7%
CN(C(=O)Cc1ccccc1F)C1CCN(c2ccccn2)CC1	-73.8%
CN(Cc1ccco1)C1CCC12CCN(C(=O)c1ccncc1)CC2 (stereo not drawn)	38.3%
Cc1nn(C)c(N2CCCN(C)CC2)c1CNC(=O)CCC(C)C	-12.6%
CCCc1cc(N2CCC(NC3CCC(O)CC3)CC2)nc(C)n1 (stereo not drawn)	-161%
Cc1cc(CNCC2(O)CCOCC2)ccc1F	16.2%
OCCC1CN(c2nc(-c3cccnc3)nc3c2CCNCC3)CCO1 (stereo not drawn)	-121%
CNc1nccnc1C1CN(C(=O)c2c[nH]cn2)CCO1 (stereo not drawn)	-87.7%
CC(C)NC(=O)C1(Cc2ccccc2-c2cncnc2)CCCNC1 (stereo not drawn)	-14.3%
COCCOCC1(CNCc2cccc(OC)c2)C[C@@H](O)[C@@H](O)C1 (stereo partly drawn)	-11.2%
CCN1CCO[C@@H]2CN(C(=O)c3ccc4[nH]ccc4c3)CC[C@@H]2C1	-49.2%
CC(C)CNC(=O)CC1(Cn2cnnn2)CCCCC1	-92.1%
CC(Cn1cccn1)NCCCc1nc(-c2cccs2)no1 (stereo not drawn)	67.8%
Cc1nc(C)c(C(=O)NCCn2nc3ccccn3c2=O)s1	-42%
